BAZ2B inh – BAZ2B (human) inhibition; Potency, µM (doses to about 114 µM), hits mostly inhibitors; Q9UIF8; hit rate 4.4% among 360,000; AlphaScreen BAZ2B-H3K14Ac peptide displacement; further: nearly all actives have a fitted effect of over 60% in size
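Protein-peptide AlphaScreen: BAZ2B 50 nM, b-H3K14Ac 50 nM, 1x PBS pH 7.4 + 0.01% Tween-20. Preincubation 30 min RT; cpd 30 min RT (top 110 uM); beads 20 min RT, light-protected.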
HP1b binding inh – inhibitors of HP1-beta chromodomain binding to methylated histone tails; Potency, µM (top dose mostly 114 µM), hits mostly inhibitors; AlphaScreen HP1-beta / biotin-H3K9me3 peptide binding; hit rate 0.56% among 390,000; further: nearly all actives have a fitted effect of over 70% in size
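Compound inhibition of the preformed complex between 50 nM HP1-beta and 50 nM biotinylated H3K9me3 peptide was read by AlphaScreen. Buffer was PBS pH 7.4 with 0.01% Tween-20. Incubations ran 30 min at room temperature, with 10 ug/mL donor/acceptor beads.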
JMJD2A Tudor – blocks the human JMJD2A Tudor domain | O75164 | AID 504339 | AlphaScreen JMJD2A-Tudor / H3K4me3 peptide binding | hit rate 4.4% among 390,000 | Potency, µM (highest dose often 114 µM), hits mostly inhibitors; further: nearly all actives have a fitted effect of over 50% in size
GLS inhibitor – blocks human kidney-isoform glutaminase activity | O94925 | GLS enzymatic activity, qHTS titration | Potency, µM (series often up to 45.5 µM), hits mostly inhibitors | hit rate 0.21% among 410,000 | AID 624170
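hKGA; 45 mM KH2PO4 pH 8.2 + 0.02% Tween-20; cpd via pin tool; 1 mM Gln soln; GluOx/HRP/Amplex Red; RT 30 min; fluor. t0 & final.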
G9a inh – G9a (human) methyltransferase inhibition | Q96KQ7 | G9a H3K9 monomethylation, AlphaScreen, 2 h | Potency, µM (top dose mostly 102 µM), most hits filed as inhibitors | hit rate 8.8% among 350,000 | AID 504332; further: nearly all actives have a fitted effect of over 75% in size
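Compounds were preincubated with 20 nM G9a for 15 min, after which biotinylated H3K9 peptide (500 nM) and SAM (20 uM) started a 2 h room-temperature reaction. Monomethylated product was quantified by antibody-based AlphaScreen chemiluminescence.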
A number is an active result; 0 = inactive; ? = inconclusive; - = not tested or not shown; ! = a repeat was not active; [ ] = dose if it differs, or a comment. Shown are actives, neighbours in structure and some others; about 10% of the full set was active somewhere. The call rests on the fitted dose curve; in most records, active means well fitted curve in the direction sought with a large enough effect; inconclusive means small, poorly fitted or top-dose-only effect, or another doubt; inactive means no such curve, though single readings can be large; an effect the other way counts as inactive or inconclusive.

SMILES | BAZ2B inh | HP1b binding inh | JMJD2A Tudor | GLS inhibitor | G9a inh
CCCc1nc2ccccc2c(=O)n1-c1ccc(O)cc1 | 0 | 0 | 0 | 0 | 0
COc1ccc2c(c1OC)C(=O)O[C@H]2[C@H]1c2cc3c(cc2CCN1C)OCO3 | - | - | - | - | 0[21.5 µM]
CCC(=O)N1N=C(c2c(O)n(C)c(=O)n(C)c2=O)CC1c1ccccc1 (centres undefined) | 0 | 0 | 0 | 0 | 25.1µM
c1ccc(-c2nc(N3CCOCC3)s[n+]2-c2ccccc2)cc1 | 0 | ? | 18µM | ? | 1.1µM
O=[N+]([O-])c1cccc(NP(=O)(N2CC2)N2CC2)c1 | - | 0 | 0 | 0 | -
O=C1NC(=O)N(Cc2ccc(F)cc2)C(=O)/C1=C\c1ccoc1 | 50µM | ? | 79µM | ? | 40µM
O=[N+]([O-])c1ccc(-c2ccccc2)c([As](=O)(O)O)c1 | ? | 0 | 0 | 0 | 12.6µM
COC(=O)C1=C(C)NC(C)=C(C(=O)OC)C1c1ccccc1[N+](=O)[O-] | 40µM | ? | ? | 0 | 3µM
CC(C)NC(=O)C(C)N1CCN(S(=O)(=O)c2ccc3ccccc3c2)CC1 (centres undefined) | 56µM | 40µM | 3.2µM | 0 | 25µM
O=C1NC(=O)C(=Cc2ccc(-c3ccc(S(=O)(=O)N4CCOCC4)cc3)o2)C(=O)N1 | 0 | 0 | 0 | 0 | 7.08µM
Cn1cc[n+](C)c1P(=S)(c1ccccc1)c1ccccc1 | 0 | 0 | ? | 0 | ?
c1cncc(C2CCCCN2Cc2ccc3c(c2)OCO3)c1 (centres undefined) | ? | 0 | 0 | 0 | 79µM
CCCNC(=O)c1c(N)n(Cc2ccco2)c2nc3ccccc3nc12 | 0 | 0 | 0 | 0 | ?
CCC(C)n1c(C)cc(C(N)=O)c1C (centres undefined) | - | 0 | ? | 0 | 0
Clc1cccc(N2CCNCC2)n1 | 0 | 0 | 0[11.4 µM] | 0 | 0
COc1ccc(OC)c(N2C(=O)NC(=O)/C(=C/c3ccc([N+](=O)[O-])s3)C2=O)c1 | 40µM | 32µM | 28µM | 0 | 11µM
COc1ccc(OC)c(N2C(=O)/C(=C/c3ccco3)C(=O)NC2=S)c1 | 1.4µM | 3.2µM | 1.6µM | 0 | 1.8µM
O=C1NC(=O)C(=Cc2ccc(-c3ccc(Cl)cc3)o2)C(=O)N1 | ? | 0 | ? | 0 | 6.31µM
CN1C(=O)C(Cc2ccccc2)C(=O)N(C)C1=O | - | 0 | 0 | 0 | -
COc1ccccc1OP(=O)(Nc1ccc(Br)cc1)Oc1ccccc1OC | 0 | 0 | 0 | 0 | 0
CN(C)c1ccc(/C=C2\C(=O)NC(=O)N(Cc3ccc(F)cc3)C2=O)cc1 | 0 | 0 | 0 | 0 | -
O=C(N=Nc1c(O)[nH]c(=O)[nH]c1=O)C1COc2cc3ccccc3cc2O1 (centres undefined) | ? | 0 | 0[11.4 µM] | 0 | 50.1µM
Oc1cccc(/C=N/NP(=S)(c2ccccc2)c2ccccc2)c1 | 0 | 0 | 0 | 0 | 0
Cc1ccnc(NS(=O)(=O)c2ccc(N=Cc3c(O)n(C)c(=O)n(C)c3=O)cc2)n1 | ? | 0 | 0 | 0 | 45µM
Cn1c(O)c(C2=NN(C(=O)CCl)C(c3ccccc3)C2)c(=O)n(C)c1=O (centres undefined) | 0 | 0 | 22.4µM | 0 | 31.6µM
SMILES | BAZ2B inh | HP1b binding inh | JMJD2A Tudor | GLS inhibitor | G9a inh
O=C(/C=C/c1ccc2c(c1)OCO2)c1c(O)n(CCC2=CCCCC2)c(=O)[nH]c1=O | 0 | 0 | 0 | 0 | 11µM
O=C(c1ccccc1)C(CN1CCCC1)c1ccccc1 (centres undefined) | 0 | 0 | 0 | 0 | 0
CC(=O)NS(=O)(=O)c1ccc(NC(=O)c2cccn(Cc3ccc(Cl)cc3)c2=O)cc1 | 0 | 0 | 0 | ? | 0
Cc1ccccc1Cc1c(C)nc2nc(SCC(=O)N3CCC4(CC3)OCCO4)nn2c1C | 0 | 0 | 0 | 0 | 0
O=C(Oc1cncc(Cl)c1)c1sccc1Cl | - | 0 | 0 | 0 | -
O=C1NC(=S)N(c2ccc(Cl)cc2)C(=O)/C1=C/N1CCN(C(=O)c2ccco2)CC1 | 0 | 0 | 0 | 0 | 50µM
CC(C)CN1CCCC2(CCN(C(=O)c3ccncc3)CC2)C1 | - | - | - | - | 0[12.7 µM]
N#Cc1c(Cl)nc(Cl)c2c1CCN(Cc1ccccc1)C2 | 0 | 0 | 0 | 0 | ?
Cn1c(=O)n(C)c2cc(N3CCCC3)c(NC(=O)Nc3ccccc3)cc21 | 50.1µM | 0 | 0 | 0 | 0
Oc1ccc(CC2(N3CCCC3)CCCCC2)cc1 | 0 | 0 | 0 | ? | -
Clc1cccc(CN2CCCCC2c2cccnc2)c1 (centres undefined) | ? | 0 | 0 | 0 | 56µM
O=C(O)c1ccccc1S | 0 | - | - | 0 | 40µM
CCN(CC)N=O | 0 | 0 | 0 | 0 | 0[0.501 µM]
COc1ccc(C(=O)CC2(CC(=O)c3ccc(OC)cc3)C(=O)N(C)C(=O)N(C)C2=O)cc1 | 0 | 0 | 0 | 0 | 40µM
CN1[C@@H]2CCC[C@H]1CC(=O)C2 | - | 0 | 0 | 0 | 0[21.5 µM]
O=C1NC(=O)N(c2cccc(F)c2)C(=O)/C1=C/c1ccc(N2CCOCC2)cc1 | 0 | 0 | 0 | 0 | -
Cc1ccccc1Nc1c(-c2ccc(Br)cc2O)nc2sccn12 | 22µM | 0 | ? | 0 | ?
Cc1cc(N2CCOCC2)ccc1/C=C1\C(=O)NC(=O)N(c2ccccc2)C1=O | ? | 0 | 0 | 0 | 0[12.7 µM]
Nc1ccc(Cl)cc1 | - | - | - | 0 | -
Cc1ccc2c(c1)C1CN(C)CCC1N2S(=O)(=O)c1ccccc1 (centres undefined) | 0 | 0 | 0 | 0 | ?
O=C(CN1C(=O)CN=C(c2ccccc2)c2ccccc21)NCc1ccco1 | ? | 0 | 0 | 0 | ?
CN1CCC[C@H]1c1cccnc1 | 0 | 0 | ? | 0 | 14µM!
NC(=O)c1ccc(N=Cc2c(O)n(Cc3ccco3)c(=O)[nH]c2=O)cc1 | ? | 0 | ? | ? | 40µM
COc1ccccc1NC(=O)c1cc[n+](C)cc1 | ? | 0 | 0 | 0 | 35.5µM
N#Cc1cc2c(nc1SCC(=O)Nc1cccc(F)c1)C1CCN2CC1 | 0 | 0 | 0 | 0 | 0
SMILES | BAZ2B inh | HP1b binding inh | JMJD2A Tudor | GLS inhibitor | G9a inh
C[n+]1c2ccccc2nc2ccc(NCCO)cc21 | 13µM | 40µM | ? | 0 | 0[2.33 µM]
NC(CP(=O)(O)O)C(=O)O (centres undefined) | - | - | - | - | 27µM!
CCN(CC)C(=O)N[C@@H]1C=C2c3cccc4[nH]cc(c34)C[C@H]2N(C)C1 | - | - | - | 0 | ?
NC(N)=NOCC[C@H](N)C(=O)O | - | - | - | - | 31.6µM!
Cc1ccc(N2C(=O)NC(=O)/C(=C\c3ccoc3)C2=O)cc1 | ? | 0 | 0 | 0 | 45µM
COc1ccc(OC)c(CC(=O)O)c1 | 0 | 0 | 0 | 0 | 0

Assay outcomes: PubChem BioAssay, National Center for Advancing Translational Sciences (NCATS)
